For 86 molecules, inhibition results are on record in PubChem BioAssay AID743269 (The Scripps Research Institute Molecular Screening Center, 2014).

Each structure is given as a SMILES string. In all, about 370,000 compounds went through this assay and about 2,400 (0.65%) were called active. This is one part of a sample in which actives are shown more often than they occur. A number with no mark means an inactive call.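 Rule for the calls: active = inhibition above the screen-wide mean plus 3 SD (cut at about 13% in these data); inactive = the rest.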

The test has as its system HIV-1 integrase (with human LEDGF/p75). As to the kind of experiment: blockers of LEDGF/p75-dependent integrase strand transfer – biochemical, TR-FRET, high throughput, primary screen (AID 743269).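 Note: signal is the Cy5 over europium emission ratio at 671 and 618 nm; 0% = plate median of compound wells.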 The note with it: TR-FRET IN-LEDGF/p75 DNA integration, Eu/Cy5; at 3.7 µM; stronger effect = higher value. In general terms: In TR-FRET formats the signal depends on donor and acceptor labels being close together.
One may read the inhibition as the drop in the measured response relative to a control, in per cent. Regarding `CCCOc1ccc(Oc2c(Cl)cnn(Cc3cccc4ccccc34)c2=O)cc1`, the inhibition is -4.41%.

For the molecule `CSc1nc(N)c(C#N)c(-c2ccccc2Cl)c1C#N`, the inhibition is 30.9% (active). For `O=[N+]([O-])c1ccc(NS(=O)(=O)c2ccccc2)c(Cl)c1`, the inhibition was 7.69%. As to `O=C(N1CCOCC1)N1CC[C@H]2[C@H](CCCN2Cc2ccc(F)cc2)C1`, the inhibition is 3%. For the molecule `CC(C)(C)OC(=O)NCc1cc(F)ccc1/C=C/S(=O)(=O)NCCc1ccccc1`, the inhibition was 1.04%. The figure for `Cc1ccc(C)c(OCCC(=O)OCC(=O)N2CCN(c3ccccc3)CC2)c1` is -9.14%; for `CCC(=O)OCCCN1C(=O)CCC12CCC(c1ccccc1)CC2` (stereo unspecified) it is 2.48%. Regarding `COc1ccc(N2CCN(CCNS(=O)(=O)c3ccc(Cl)s3)CC2)cc1`, the inhibition was -1.84%. Turning to `COc1ccc(CN(CCN2CCOCC2)C(=O)c2ccc(C)cc2)cc1OC`, the inhibition was -0.71%. The figure for `COc1cc(NC(=O)COC(=O)c2ccc([N+](=O)[O-])s2)cc(OC)c1OC` is 32.2% (active); for `O=C(CN(C(=O)c1csnn1)c1ccc(Br)cc1)NC1CCCC1` it is 1.56%; for `C[C@H](NC(=O)c1ccccc1Cl)C(=O)OCC(=O)N1CCN(c2ccccc2)CC1` it is 1.43%. For the molecule `COc1ccc(C#CCNCc2ccc(OC)cc2OC)cc1`, the inhibition was -3.69%. With `O=C(NC1CCC1)c1ccc(C#CC2CC2)cn1` the figure was 0.75%.

`CCOC(=O)[C@]12CCCC=C1N(Cc1ccc(OC)cc1)C(=O)[C@@H]2CC(=O)N1CCOCC1`: the inhibition was 4.73%. On to `O=C(CSc1nc2c(c(=O)[nH]1)CCCC2)N1CCCCC1`, for which the inhibition was 3.68%. The figure for `Cc1ccc(NC(=O)c2cc(C)nn2-c2ccccc2)c(C)c1` is -1.51%; for `Clc1ccc(C2=CSC3=Nc4cccc5cccc(c45)N23)cc1` it is 37.2% (active); for `Cc1ccc(-n2c(SCC(=O)Nc3ccc(S(=O)(=O)Nc4nccs4)cc3)nnc2-c2ccccn2)cc1` it is -3.23%.

Regarding `COc1ccc(-c2cc(-c3nnc(SCc4ccc([N+](=O)[O-])cc4)n3N)[nH]n2)cc1`, the inhibition is -1.38%. With `COC(=O)[C@]12C[C@H](CC(=O)NCCCN3CCCC3=O)C(=O)N(CCc3ccc(OC)c(OC)c3)C1=C[C@H](COCc1ccccc1)O[C@@H]2C` the figure was -3.08%; with `CC(C)(C)c1ccc(C(=O)Nc2cc(Cl)c(Br)cc2C(=O)O)cc1`, 5.86%; with `Cc1ccc(NC(=S)NNC(=O)CSc2nnc(SCc3ccccc3Cl)s2)cc1`, 3.99%. The figure for `Cc1ccc(C)c(NC(=O)CCS(=O)(=O)c2ccccc2)c1` is 1.44%; for `COc1ccc(C2C(C#N)=C(N)Oc3n[nH]c(C)c32)cc1CN1CCN(c2ccc(F)cc2)CC1` (stereo unspecified) it is 6.04%.

For the molecule `Cc1csc(=O)n1CCC(=O)OCC(=O)Nc1ccc(N2CCOCC2)cc1`, the inhibition is 1.07%. The figure for `COP(=O)(O)CNC(=O)OCc1ccccc1` is 2.52%; for `COc1ccc(C(=O)CSc2n[nH]c(N)n2)cc1` it is -3.51%; for `CCN(CC)S(=O)(=O)c1cc(C(=O)Nc2ccccn2)ccc1C` it is 1.24%.

As to `Cc1cc(C)n2ncc(C(=O)Nc3ccc4c(c3)OCCO4)c2n1`, the inhibition was 1.44%. Regarding `CC(c1ccc(N)cc1)c1cn(C)c2ccccc12` (stereo unspecified), the inhibition was -3.68%.

For `CC(=O)Nc1nc2ncccn2c1-c1ccc(C(F)(F)F)cc1`, the inhibition is 4.33%. The figure for `COc1ccc2c(c1)c(=Cc1ccc(N(C)C)cc1)c1cc(-c3ccccc3)[n+](C)n12` is 18.8% (active). Consider `CN(CCO)c1cccc2c1S(=O)(=O)N(Cc1cn(Cc3ccc(C(F)(F)F)cc3)nn1)Cc1ccccc1O2`, for which the inhibition is 5.32%. For `Cc1cc(=O)oc2c3c(cc(OCC(=O)N[C@H](C(=O)O)c4ccccc4)c12)OC(C)(C)CC3`, the inhibition is 18.2% (active). The figure for `CCOC(=O)[C@]12CCCC3=C1N(CCC3)C(=O)[C@@H](CC(=O)NCc1cccs1)C2` is -1.84%; for `O=C(NNC(=O)c1ccccc1O)c1ccccc1O` it is 27.2% (active); for `COC(=O)[C@]12C[C@H](CC(=O)N3CCOCC3)C(=O)N(Cc3ccc(Cl)cc3Cl)C1=C[C@H](C(C)C)O[C@@H]2C1CC1` it is -2.5%. Consider `CC(C)CNC(=O)COC(=O)/C=C/c1ccco1`, for which the inhibition is 0.15%. Take `COc1ccc(C2CC(c3cccs3)=NN2c2nc(C)c(C(C)=O)s2)cc1OC` (stereo unspecified): the inhibition was -0.06%. With `Cc1cc(=O)[nH]c(SCC(=O)Nc2ccc(F)cc2F)n1` the figure was -4.09%. With `COC(=O)/C(C#N)=C/c1occc1C` the figure was 1.63%; with `O=C1OC(/C=C/c2ccccc2)=NC/1=C/c1ccco1`, 23.8% (active).

Take `COC(=O)[C@@]12CCCCC=C1N(CCc1ccc(Cl)cc1)C(=O)[C@H]2CC(=O)NCc1ccc(OC)c(OC)c1`: the inhibition was 2.21%. In the case of `COC1=C[C@H](C(=O)NCCNC(C)=O)[C@H](C)[C@@H](c2ccccc2)CC1=O`, the inhibition was -0.49%. The figure for `CCOC(=O)c1c(C)oc2cc(Br)c(OCC(N)=O)cc12` is -0.08%; for `CCOC(=O)c1ccc(NC(=O)CSc2ncccn2)cc1` it is 21.2% (active). Take `CN(Cc1ccccc1)C(=O)CCNC(=O)Cn1cnc2ccccc2c1=O`: the inhibition is -0.32%. As to `O=C(Nc1ccc(Br)cc1)OCCN1C(=O)CCC12CCC(c1ccccc1)CC2` (stereo unspecified), the inhibition was -0.45%. With `COc1ccc([N+](=O)[O-])cc1NC(=O)COC(=O)/C=C/c1ccco1` the figure was -5.28%; with `CC(=O)O[C@H]1CC[C@@]2(C)[C@@H](CC[C@@H]3[C@@H]2CC[C@]2(C)[C@@H](C(C)(C)O)C[C@@H]32)C1`, 0.72%. The figure for `CCC(CO)Nc1cccc2c1S(=O)(=O)N(Cc1cn(Cc3ccccc3C(F)(F)F)nn1)Cc1ccccc1O2` (stereo unspecified) is -2.25%. The figure for `CC(=O)Nc1ccc(C(=O)Nc2nc(-c3cc(C)n(Cc4ccccc4)c3C)cs2)cc1` is 17.7% (active).

Turning to `Cc1cc([N+](=O)[O-])c(NC2CCCCC2)c([N+](=O)[O-])c1`, the inhibition is 0.17%.

For `O=C(Nc1cc2c3c(c1)C1CCCC1CN3CC1CCCC21)c1ccc([N+](=O)[O-])cc1` (stereo unspecified), the inhibition is 0.76%.

For `O=S(=O)(Nc1ccc(O)c2ccccc12)c1ccc(OC(F)(F)F)cc1`, the inhibition was 16.5% (active). The figure for `COc1ccc(CCNC(=O)CSc2nc3c([nH]2)c(=O)n(C)c(=O)n3C)cc1` is 0.75%; for `CC(C)CNS(=O)(=O)CC1NCCc2ccccc21` (stereo unspecified) it is -2.87%.

With `O=C(Nc1nnc(-c2ccccc2)o1)c1cccc(S(=O)(=O)N2CCOCC2)c1`, the inhibition is 4.42%. The figure for `COc1ccc(-n2c(SCC(=O)Nc3ccccc3-c3ccccc3)nnc2-c2cccnc2)cc1` is -1.52%.

In the case of `O=C1Nc2ccccc2OC1CC(=O)N1CCCCCCC1` (stereo unspecified), the inhibition was 0.2%. On to `CCc1cc2cc(OC)ccc2nc1SCC(=O)Nc1cc(OC)c(OC)cc1C(=O)O`, for which the inhibition was 17.2% (active). With `COC(=O)C1CN(CC(C)C)CCS(=O)(=O)N1Cc1ccc(C)cc1` (stereo unspecified) the figure was 1.62%; with `CCN(C(=O)COC(=O)CCC(=O)c1cccs1)C1CCCCC1`, 9.09%; with `Cc1cc(C(=O)N/N=C/c2ccc(O)c([N+](=O)[O-])c2)c(C)n1-c1ccc(F)cc1`, 18.1% (active). In the case of `CC(=O)C1(C(=O)Nc2nccs2)CC(c2ccccc2C(F)(F)F)=NO1` (stereo unspecified), the inhibition was 1.17%. The figure for `CN(C)/C=C/C(=O)c1cnc2sccn2c1=O` is 16.3% (active); for `Cc1ccc(CSc2nnc(SCC(=O)NN=Cc3cc(Br)ccc3F)s2)cc1` it is 3.4%; for `CN(C)c1ccc(NC(=O)NC2CCCCN(Cc3ccc(Cl)cc3)C2=O)cc1` (stereo unspecified) it is 6.63%. With `Cc1cc(=O)oc2c3c(cc(OCC(=O)NCC(O)c4ccccc4)c12)OC(C)(C)CC3` (stereo unspecified), the inhibition is -5.46%. With `C=CCN(Cc1ccc2c(c1)OCO2)C(C#CC1CC1)C(C)(C)C` (stereo unspecified) the figure was 0.61%; with `COc1ccccc1C(=O)NC1CCCCN(C(C)C)C1=O` (stereo unspecified), -1.35%; with `COCCNC(=O)c1cc2c(Br)ccc(Br)c2nc1N`, -5.17%. In the case of `C=C1C(C(C)C)N(C)C2=NC(c3ccccc3)CC(=O)N12` (stereo unspecified), the inhibition is 1.74%. With `O=C(OCC#CCSc1nnc(-c2ccco2)o1)c1ccc(F)cc1` the figure was -2.28%; with `Cc1cc(=O)n2[nH]c(-c3sccc3-n3c(C)ccc3C)cc2n1`, 55.6% (active).

With `Cc1nc2ccccc2n1C(=O)N1CCOCC1`, the inhibition was -1.41%.

Take `CN(C)c1ccc(N/C=C/C(=O)C(F)(F)F)cc1`: the inhibition is 51% (active). In the case of `COC(=O)C[C@@H]1CC[C@H]2[C@@H](COc3ccc(NS(=O)(=O)CC(F)(F)F)cc3C(=O)N2C)O1`, the inhibition is -3.99%. With `COc1ccccc1C1CC(=O)n2c(nc(-c3ccccc3)c2-c2ccccc2)S1` (stereo unspecified) the figure was -1.14%; with `Cn1ccc(=Nc2ccc(NC(=O)c3ccc(N=c4ccn(C)c5ccc([N+](=O)[O-])cc45)cc3)cc2)cc1`, 19.9% (active).

For `O=C(CSc1nnc(COc2ccccc2)n1Cc1ccco1)c1ccc2ccccc2c1`, the inhibition was 1.68%. Turning to `CC1(C(=O)NS(=O)(=O)c2cccs2)CCN1C(=O)Cc1ccc(-c2ccccc2)cc1` (stereo unspecified), the inhibition is -0.36%. The figure for `Cc1cc(NS(=O)(=O)c2ccc(NC(=O)CSc3nnc(SCc4ccc(F)cc4)s3)cc2)nc(C)n1` is -3.91%; for `Clc1cc(NC2CCCCC2)ncn1` it is 21.7% (active). The figure for `O=C(Nc1c(-c2ccccc2)nc2c(Br)cc(Br)cn12)c1ccco1` is 1.6%.
